TIM10 inh = growth inhibitors of isogenic TIM10 control yeast, primary screen, counter-screen for tim10-1 yeast inhibitor project, luminescence, uHTS | S. cerevisiae TIM10 strain growth, BacTiter-Glo luminescence, 24 h | inhibition, % at 10 µM | 330,000 compounds, 1.4% hits;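 active = inhibition of 40% or more at the single tested concentration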;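 also: wild-type TIM10 isogenic control strain grown at permissive 25 °C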
tim23-1 inh = growth inhibitors of tim23-1 mutant yeast, primary screen, luminescence, uHTS; S. cerevisiae tim23-1 growth, BacTiter-Glo luminescence, 24 h; 330,000 compounds, 1.3% hits; inhibition, % at 20 µM;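 active = growth inhibition of the mutant yeast at or above 50%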;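 also: temperature-sensitive mutant grown at 25 °C; plate controls were DMSO-treated mutant yeast for no effect and medium wells lacking yeast for full effect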
PfHsp90 set2 = growth inhibition of PfHsp90-expressing yeast, primary screen, antimalarial PfHsp90 inhibitor project, S. cerevisiae, BacTiter-Glo luminescence, single point, set 2. BacTiter-Glo ATP, 48 h; yeast lacking PDR1 and PDR3 efflux regulators. inhibition, % at 9.4 µM. 310,000 compounds, 0.32% hits;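 active = every replicate shows inhibition above about 80%, whatever the replicate mean, limit read from the data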;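 also: 0% = DMSO neutral controls and 100% = 20 µM radicicol positive controls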
tim10-1 inh = growth inhibitors of tim10-1 mutant yeast, primary screen, luminescence, uHTS; S. cerevisiae tim10-1 ts strain growth, BacTiter-Glo, 24 h; inhibition, % at 20 µM; 330,000 compounds, 2.2% hits;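 active = inhibition of at least 40%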;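 also: mutant grown at 25 °C; 0% = DMSO wells with yeast and 100% = wells holding no yeast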
NLRP3 yeast inh = NALP3 inflammasome inhibitors in reconstituted yeast, primary screen, luminescence, uHTS; Yeast reconstituted NLRP3/ASC/caspase-1, beta-gal luminescence, 24 h; inhibition, % at 10 µM; 330,000 compounds, 0.39% hits; AID 2825, 2010;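 active = inhibition of 50% or more; inactive = inhibition below 50%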;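 also: plate controls were induced DMSO wells for no effect and uninduced yeast grown without galactose for full effect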
tim23-1 conf = tim23-1 mutant yeast growth inhibitors, confirmation, luminescence, single concentration | shares compounds with tim23-1 inh | S. cerevisiae tim23-1 growth, BacTiter-Glo luminescence, 24 h | inhibition, % at 20 µM | 4,400 compounds, 83% hits;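 active = inhibition above about 39% in either of two replicate wells at 20 µM, limit read from the data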;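 also: temperature-sensitive tim23-1 mutant grown at 25 °C; 0% = DMSO wells with yeast and 100% = medium wells without yeast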
* hit, by the source's call. Rows were chosen to be rich in hits. Some 3.7% of all compounds tested hit in one or more screens of this group.

`c1ccc(-c2sc3ccccc3c2-c2ccc(OCCN3CCCC3)cc2)cc1` gave TIM10 inh -8.5, tim23-1 inh 60.8*, PfHsp90 set2 17.2, tim10-1 inh -1.0, NLRP3 yeast inh 36.0 and tim23-1 conf 42.4*.
For CC12CC(NC(=O)N1c1cccc(C(=O)NCc3ccccn3)c1)c1ccccc1O2 (stereo not drawn) the results were TIM10 inh 1.9, tim23-1 inh 15.0, PfHsp90 set2 6.5, tim10-1 inh 22.3 and NLRP3 yeast inh 7.3.
For CCCN(CCC)Cc1c(C(=O)N/N=C/c2ccc(C)o2)nnn1-c1nonc1N the results were TIM10 inh 18.3, tim23-1 inh 9.0, PfHsp90 set2 -19.0, tim10-1 inh 1.4 and NLRP3 yeast inh -9.5.
Cc1nc(Nc2ccc3c(c2)OCCO3)c2c(C)c(C)sc2n1 was read as TIM10 inh 24.5, tim23-1 inh 54.7*, PfHsp90 set2 -21.7, tim10-1 inh 10.0, NLRP3 yeast inh 24.7 and tim23-1 conf 49.2*.
For COc1ccc(C(O)P(=O)(OCCC(C)C)c2ccc(N(C)C)cc2)cc1OC (stereo not drawn) the results were TIM10 inh 12.1, tim23-1 inh 20.1, PfHsp90 set2 5.0, tim10-1 inh 10.7 and NLRP3 yeast inh 3.5.
Cc1cc(C)cc(N(C(C)C(=O)NC2CCCC2)S(C)(=O)=O)c1 (stereo not drawn) was read as TIM10 inh -10.9, tim23-1 inh 88.5*, PfHsp90 set2 -20.8, tim10-1 inh 12.1, NLRP3 yeast inh -2.7 and tim23-1 conf 11.0.
For O=C(Nc1cccc(-c2nnc(-c3ccccc3)o2)c1)c1ccc(Br)o1 the results were TIM10 inh 23.0, tim23-1 inh 73.1*, PfHsp90 set2 9.5, tim10-1 inh 20.9, NLRP3 yeast inh 34.8 and tim23-1 conf 62.6*.
For COc1ccc(C2CC(c3ccccc3)=NN2C(=S)Nc2ccccc2)cc1 (stereo not drawn) the results were TIM10 inh 29.1, tim23-1 inh 19.5, PfHsp90 set2 15.9, tim10-1 inh 25.9 and NLRP3 yeast inh 2.8.
Screening CCOC(=O)N1CCN(S(=O)(=O)c2ccc(C(=O)N(CCCN(C)C)c3nc4ccc(Cl)cc4s3)cc2)CC1 returned TIM10 inh 20.2, tim23-1 inh 13.3, PfHsp90 set2 -6.9, tim10-1 inh 18.6 and NLRP3 yeast inh 14.4.
O=c1[nH]c(CCl)nc2cc(-c3ccc(F)cc3)sc12 was read as TIM10 inh 35.5, tim23-1 inh 59.5*, PfHsp90 set2 19.3, tim10-1 inh 21.2, NLRP3 yeast inh -2.7 and tim23-1 conf 57.5*.
Screening S=C(Nc1ccc(Nc2ccccc2)cc1)Nc1ccccn1 returned TIM10 inh 30.8, tim23-1 inh 51.6*, PfHsp90 set2 -22.0, tim10-1 inh 25.6, NLRP3 yeast inh 23.5 and tim23-1 conf 27.1.
O=C(NCc1ccc2c(c1)OCO2)Nc1cccc(Cl)c1 was read as TIM10 inh 28.0, tim23-1 inh 53.2*, PfHsp90 set2 -6.9, tim10-1 inh 2.2, NLRP3 yeast inh 20.3 and tim23-1 conf 64.1*.
`Cc1ccc(C(=O)CSc2nnnn2Cc2ccccc2)cc1C` gave TIM10 inh 16.2, tim23-1 inh 50.5*, PfHsp90 set2 23.4, tim10-1 inh 22.0, NLRP3 yeast inh 11.7 and tim23-1 conf 49.0*.
For O=C(NC(=S)Nc1ccccn1)c1ccccc1 the results were TIM10 inh 14.9, tim23-1 inh 50.2*, PfHsp90 set2 26.2, tim10-1 inh 28.0, NLRP3 yeast inh 26.2 and tim23-1 conf 27.9.
Screening O=C(CCCN1C(=O)/C(=C/c2ccccc2Cl)SC1=S)N1CCCC1 returned TIM10 inh 29.5, tim23-1 inh 50.9*, PfHsp90 set2 16.4, tim10-1 inh 31.8, NLRP3 yeast inh 21.9 and tim23-1 conf 55.8*.
Screening CCCCC(=O)OCC(=O)c1[nH]c(C)c(C(C)=O)c1C returned TIM10 inh 7.4, tim23-1 inh 11.6, PfHsp90 set2 9.8, tim10-1 inh 2.0 and NLRP3 yeast inh 22.1.
For COc1ccc(-c2nc3ccccn3c2CN2CCN(c3ccccc3F)CC2)cc1 the results were TIM10 inh 28.2, tim23-1 inh 54.8*, PfHsp90 set2 9.2, tim10-1 inh 32.8, NLRP3 yeast inh 24.9 and tim23-1 conf 39.9*.
For O=S(=O)(Nc1ccc(O)c2ccccc12)c1cccs1 the results were TIM10 inh 29.0, tim23-1 inh 57.2*, PfHsp90 set2 1.7, tim10-1 inh 12.4, NLRP3 yeast inh 28.0 and tim23-1 conf 44.0*.
O=S(=O)(Nc1nc2ccccc2nc1N1CCc2ccccc2C1)c1ccc(Cl)cc1 was read as TIM10 inh -13.0, tim23-1 inh 24.4, PfHsp90 set2 -1.9, tim10-1 inh 24.9 and NLRP3 yeast inh 16.7.
`O=C(CCc1ccccc1)Nc1cc2c(cc1C(=O)O)OCCCO2` gave TIM10 inh 2.8, tim23-1 inh 10.4, tim10-1 inh 7.8 and NLRP3 yeast inh 14.3.
For Cc1cccc(C(=O)O/N=C(\N)c2ccc(Br)cc2)c1 the results were TIM10 inh 12.5, tim23-1 inh 96.2*, PfHsp90 set2 25.1, tim10-1 inh 7.5, NLRP3 yeast inh 13.3 and tim23-1 conf 50.9*.
For Cn1c(COc2ccc(F)cc2)nc2ccccc21 the results were TIM10 inh -5.3, tim23-1 inh 10.6, PfHsp90 set2 -2.3, tim10-1 inh -42.9 and NLRP3 yeast inh 38.8.
For CC1=CC(C)(C)N(C(=O)CN2C(=O)CCC2=O)c2ccccc21 the results were TIM10 inh 3.1, tim23-1 inh 5.3, PfHsp90 set2 11.3, tim10-1 inh 10.6 and NLRP3 yeast inh -1.0.
For O=C(CCCN1C(=O)/C(=C/c2cccc(Br)c2)SC1=S)N1CCOCC1 the results were TIM10 inh 34.7, tim23-1 inh 53.5*, PfHsp90 set2 16.0, tim10-1 inh 37.1, NLRP3 yeast inh 13.9 and tim23-1 conf 36.5.
`O=C(NCc1ccc2c(c1)OCO2)c1ccc(-c2ccc(Cl)cc2)o1` gave TIM10 inh 32.7, tim23-1 inh 55.3*, PfHsp90 set2 -61.3, tim10-1 inh 19.1, NLRP3 yeast inh 30.1 and tim23-1 conf 53.5*.
`Cn1cccc1Cc1nnc(SCC(=O)NCC2CCCO2)n1-c1ccc(F)cc1` (stereo not drawn) gave TIM10 inh -4.2, tim23-1 inh 15.1, PfHsp90 set2 -6.4, tim10-1 inh 10.0 and NLRP3 yeast inh -5.6.
CC(C)Cn1cnc2c(c(-c3ccccc3)c(-c3ccccc3)n2Cc2ccco2)c1=N was read as TIM10 inh -13.3, tim23-1 inh 75.6*, PfHsp90 set2 4.3, tim10-1 inh 30.9, NLRP3 yeast inh 17.8 and tim23-1 conf 40.7*.
COC(=O)COc1ccc(S(=O)(=O)N2CCCCCC2)cc1C was read as TIM10 inh 2.8, tim23-1 inh 6.7, PfHsp90 set2 20.0, tim10-1 inh 8.1 and NLRP3 yeast inh 20.7.

Bioassay records: PubChem BioAssay, several laboratories
